DPM-DC inhibit – S. pneumoniae DPM-DC inhibitors, primary screen, biochemical, PK/LDH-coupled NADH fluorescence; diphosphomevalonate decarboxylase (Streptococcus pneumoniae D39); calls only at 10 µM; hit rate 0.49% among 65,000; AID 556, 2006; purified DPM-DC;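 active means the 320 compounds with the highest percent inhibition in the single-dose primary screen, excluding strongly autofluorescent ones, cut at about 32% in these data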;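 further: kinetic rate of NADH fluorescence loss reporting ADP formed by the decarboxylase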
A340 absorber – compound light absorbance at 340 nm, profiling panel, artefact control, biochemical, MLSMR library, data from PS, PMK, MK assays | AID 708, 2007 | compound absorbance at 340 nm, fold over control | fold change at 10 µM | 65,000 tested, under 10 active;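 active means at 10 µM dose, initial 340 nm absorbance at least 2 fold that of control wells; inactive means change under 2 fold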;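 further: initial absorbance extrapolated from kinetic A340 decline of NADH oxidation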
Fluor 339 460 – intrinsic fluorescence of library compounds, ex339/em460 – biochemical, MLSMR library, data from DPM-DC assay, artefact control, profiling panel; compound autofluorescence, ex339/em460 nm, NADH buffer; active compounds read high; 1 = no-compound wells, NADH background; fluorescence fold increase at 10 µM; hit rate 5.5% among 65,000; AID 709, 2007;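 active means at 10 µM, mean starting fluorescence two-fold or more over control wells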;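 further: signal is the first read of a kinetic run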
NADH coupling – inhibitors of PK/LDH coupling enzymes, profiling panel, artefact control, biochemical, MLSMR library; AID 774, 2007; coupled PK/LDH NADH assays, four targets; IC50, µM (titrated, usually from 10 µM); hit rate 0.02% among 65,000;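 active means single-dose screening hits from any of four coupled enzyme assays that gave an IC50 when retested across doses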;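 further: the DPM-DC format reads NADH fluorescence rather than 340 nm absorbance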
Spn PMK inh – S. pneumoniae PMK inhibitors, primary screen, biochemical, mevalonate pathway, pilot trial included; phosphomevalonate kinase (Streptococcus pneumoniae D39); purified PMK, PK/LDH-coupled NADH absorbance 340 nm; inhibition, % at 10 µM; hit rate 0.49% among 65,000; AID 539, 2006;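 active means top-ranked compounds by inhibition in the single 10 µM screen, taking a fixed number of the strongest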
MK inhibit – S. pneumoniae MK inhibitors, primary screen, biochemical, PK/LDH-coupled NADH absorbance; inhibition, % at 10 µM; mevalonate kinase [Streptococcus pneumoniae D39]; hit rate 0.48% among 65,000; purified MK, PK/LDH-coupled NADH absorbance 340 nm;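 active means ranked among the strongest by inhibition in the single 10 µM screen, a fixed top-ranked set picked for dose follow-up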
Each line names hits and unclear results; the compound was inactive in the other large screens; [ ] = remark or other dose. A selection: hits, their analogues and other compounds. The true share with any hit is near 6.3%.

CCOC(=O)COc1ccc2c3c(c(=O)oc2c1C)CCC3	Fluor 339 460 2.3
COc1ccc(Cc2noc(-c3ccc(C)cc3)n2)cc1	none
Cc1ccc(C2=Nc3ccccc3NC(C)(c3ccc(C)o3)C2)o1 (stereo not given)	none
Cc1cc(Nc2ccc(F)c(Cl)c2)n2nc(C)nc2n1	none
COc1ccc2cc3cc(C(=O)Nc4ccccc4N4CCN(C)CC4)oc3nc2c1	none
COc1cc(-c2cc3nc(C)c(C)c(=O)n3[nH]2)cc(OC)c1OC	Fluor 339 460 2
Cc1ccc(-c2cc(-c3ccc(F)cc3)nc(N)c2C#N)o1	Fluor 339 460 3.7 (not shown: DPM-DC inhibit)
N#Cc1cc2cc3c(cc2nc1N1CCOCC1)OCO3	Fluor 339 460 3.8 (not shown: DPM-DC inhibit)
Cc1cc(NC(=O)c2ccccc2NS(=O)(=O)c2c(C)c(C)cc(C)c2C)no1	Fluor 339 460 2.3 (not shown: DPM-DC inhibit)
Nc1c2c(nc3ccn(-c4ccccc4)c(=O)c13)CCCCC2	Fluor 339 460 2.14
Cc1ccc(S(=O)(=O)N2CCOCC(=O)NCCOCCNC(=O)COCC2)cc1	DPM-DC inhibit active
O=c1nc2n(c3sc4c(c13)CCC4)Cc1ccccc1-2	Fluor 339 460 2.2 (not shown: DPM-DC inhibit)
CCOC(=O)c1cc2c(=O)n3cccc(C)c3nc2n(CCCOC)c1=NC(=O)c1cccnc1	Fluor 339 460 2.3, NADH coupling 14µM[fluoresces], Spn PMK inh 29 (not shown: DPM-DC inhibit)
CN(C)c1ccc(-n2cc3c(=O)n(C)c(=O)n(C)c3c2)cc1	none
COc1ccc(-c2nc(-c3cccs3)c(-c3cccs3)[nH]2)cc1O	Fluor 339 460 2.96
CNc1oc(-c2cccs2)nc1C#N	Fluor 339 460 2.4 (not shown: DPM-DC inhibit)
COc1ccc2[nH]c(=O)c(CN(C(C)=O)C3CCCCC3)cc2c1	Fluor 339 460 3.5 (not shown: DPM-DC inhibit)
CCOC(=O)C1=C(C)NC(C)=C(C(=O)OCC)C1c1cc2ccc(C)cc2[nH]c1=O	DPM-DC inhibit active, Fluor 339 460 2.2
O=C(c1noc2c1CCCCC2)N1CCOCC1	none
CCOC(=O)N1CCN(C(=O)c2ccc3c(c2)N(CC)CCS3)CC1	Fluor 339 460 2 (not shown: DPM-DC inhibit)
Cc1cc(C)c2cc(C#N)c(NCCCNC(=O)CCC(=O)O)nc2c1	Fluor 339 460 3.66 (not shown: DPM-DC inhibit)
CCCN1Cc2cccc(C(=O)Nc3ccc(CN4CCCC4)cc3)c2C1=O	none
CCOC(=O)c1c(C)noc1CP(=O)(c1ccccc1)c1ccccc1	none
CC1CN(c2oc(-c3ccccc3Cl)nc2C#N)CC(C)O1 (stereo not given)	none
COC(=O)CCn1nnc(-c2ccc(C(C)C)cc2)n1	Fluor 339 460 2.95
CCOC(=O)C(C)Sc1nc(-c2ccc(OC)cc2)nc2c1c(=O)n(C)c(=O)n2C (stereo not given)	Fluor 339 460 2.2 (not shown: DPM-DC inhibit)
COc1cc(OC)cc(C(=O)OCc2cc3ccccc3[nH]c2=O)c1	none
CCOC(=O)N1CCN(C(=O)c2nc3ccccc3s2)CC1	none
CCN1CCN(C(=O)c2cc3c(-c4ccc(Cl)cc4)nn(C)c3s2)CC1	none
CC(=O)N1CCC(N2CCN(c3ccccc3F)CC2)CC1	Spn PMK inh 36
CCn1c2ccccc2c2nnc(SCC(=O)Nc3cc(C)on3)nc21	none
COc1ccc(OC)c2c(C)cc(NCCN3CCOCC3)nc12	Fluor 339 460 2.1 (not shown: DPM-DC inhibit)
Cc1ccc(-c2nn3c(C)nnc3s2)cc1NC(=O)c1ccc(-c2ccc(Cl)cc2Cl)o1	Fluor 339 460 3.7 (not shown: DPM-DC inhibit)
Cc1nn2c3c(cnc2c1-c1ccccc1)C(=O)CC(C)C3 (stereo not given)	none
Cc1sc2nc3ccc(N4CCCC4)nn3c(=O)c2c1C	Fluor 339 460 2.1 (not shown: DPM-DC inhibit)
CCOC(=O)N1CCN(C(=O)C2CCN(S(=O)(=O)N3CCCC3)CC2)CC1	Spn PMK inh 26.0
COc1ccc(N2CCN(c3ccc(NC(=O)c4ccc5c(c4)OCO5)cc3C#N)CC2)cc1	none
O=C(O)CCCNS(=O)(=O)c1ccc(Br)s1	none
COc1ccc2[nH]c(C(=O)O)c(CCC(=O)O)c2c1	Fluor 339 460 2.5

Compound activity from PubChem BioAssay.
